# Assay results published in PubChem BioAssay AID932 (The Scripps Research Institute Molecular Screening Center, 2007).
# The campaign covered roughly 200,000 compounds. About 5,100 (2.5%) were called active. The sample holds actives, similar compounds and a random draw of the others, so the mix is not that of the screen. A number with no mark means an inactive call.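 The calls were made as follows: active = activation above the screen-wide mean activation plus 3 SD (cut at about 130% in these data); inactive = the rest.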
# Assay: STAT1 signaling activators, primary screen, cell-based, HTS, luciferase reporter (AID 932);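 also: raw ratio to IFN-gamma control signal so 100% means no change and 0% no light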
# Settings: NIH 3T3 STAT1-luciferase reporter, IFN-gamma, luminescence; at 5.5 µM; hits give high values; 100% = IFN-gamma alone, no compound
row,Compound,activation (% of control)
1,Cc1ccc(-n2[nH]c(C)c(/C=N/NC(=O)c3cccc([N+](=O)[O-])c3)c2=O)cc1C,101%
2,CC1(C)C(c2cccs2)=[N+]([O-])C2(CCCCC2=O)N1O (stereo not given),105%
3,CCOC(=O)c1ccc[n+](CC(=O)Nc2ccccc2OC(F)F)c1,98.5%
4,CSc1ncccc1C(=O)Nc1nc2ccc(F)cc2s1,123%
5,CC(C)Cc1cc(C(=O)NCCc2ccccc2)no1,130% (active)
6,CNC(=O)c1ccc(NC(=O)c2cccc(C(F)(F)F)c2)cc1,98.4%
7,Fc1cc(F)c2nc(N3CCOCC3)sc2c1,122%
8,COc1cc(/C=N/O)ccc1OCc1ccc([N+](=O)[O-])cc1,206% (active)
9,Fc1cccc(Cl)c1CSc1ccc(-c2ccco2)nn1,126%
10,S=C(NCCc1ccccc1)N1CCCCC1,122%
11,O=C(C(=O)N1CCc2ccccc2C1)c1c[nH]c2ccccc12,105%
12,c1c2c(cc3sc(N4CCCCC4)nc13)OCCO2,56.4%
13,COc1ccc2c(c1)CCc1c(C(=O)Nc3c(C)n(C)n(-c4ccccc4)c3=O)noc1-2,106%
14,Cc1ccc(OCC(=O)Nn2cnc3ccccc32)cc1,104%
15,CCCc1c(C)nc2c(Br)cccc2c1Cl,97.5%
16,O=C(/C=C/c1ccc(N2CCOCC2)cc1)c1ccccc1,129% (active)
17,CN(C)CCCCCN(C)Cc1cc2ccccc2o1,91.6%
18,Cc1ccc2nc(-c3ccc(NC(=O)CN(C)S(=O)(=O)c4ccccc4)cc3)sc2c1,102%
19,Cc1nnc(SCC(=O)N2CCc3ccccc32)n1-c1ccccc1,100%
20,O=C(c1ccc(F)cc1)N1CCCC(c2nc(-c3cccs3)no2)C1 (stereo not given),96.9%
21,CCOC(=O)c1ccc(NC(=S)N2CCCC2)cc1,100%
22,CN(C)CCN=c1cc(-c2ccccc2)oc2ccc(Cl)cc12,148% (active)
23,CC(C)Cc1cc(C(=O)Nc2cc(Br)ccc2O)no1,101%
24,Cc1ccc(NC(=O)O/N=C/c2cccc([N+](=O)[O-])c2)cc1,113%
25,Cn1c(CNC(=O)c2ccccc2F)nnc1SCc1ccc(F)cc1,103%
